# Screening results: PubChem, National Center for Advancing Translational Sciences (NCATS)
# Pf growth 96h – inhibits malaria parasite growth, 96 h; P. falciparum luciferase reporter growth, 96 h; Potency, µM (top dose mostly 28.7 µM), actives largely listed as inhibitors; 320,000 compounds, 6.9% hits; AID 504834
#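 96 h incubation, 37 C, 5% CO2, of luciferase-reporter P. falciparum-infected RBCs (2% hematocrit, 0.05% parasitemia final) with test compounds; endpoint luminescence.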
# HCV inhibitor – inhibitors of hepatitis C virus infection; 340,000 compounds, 3.4% hits; Potency, µM (titrated, usually from 41.8 µM), hits mostly inhibitors; Huh7.5.1 HCVcc-Cre infection, luciferase reporter, 44 h
#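 HCVcc-Cre virus at an moi near 0.5 was added right after compound to cells cultured 4 h from seeding (1,000 cells/well). Luciferase activity was determined 44 h later, 15 min after substrate addition at RT.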
# Lassa entry inh – blocks Lassa virus binding to or entry into cells; Lassa virus pseudotype entry inhibition, cell reporter; Potency, µM (doses to about 37.9 µM), most hits filed as inhibitors; 300,000 compounds, 1.2% hits; AID 540256; calls by dose curve; tested in HEK293 cells; further: nearly all actives have a fitted effect of over 50% in size
# MARV entry inh – Marburg virus entry inhibition. Marburg virus pseudotyped entry inhibition, cell reporter. Potency, µM (titrated, usually from 37.8 µM), hits mostly inhibitors. 300,000 compounds, 1.8% hits. AID 540276; calls by dose curve; tested in HEK293 cells
# HCMV antiviral – blocks human cytomegalovirus replication | activity change, negative = inhibition, % at 57.5 µM | 410,000 compounds, 4.5% hits | HFF cells, HCMV-luciferase reporter, 72 h; stronger effect = lower value; in the data active means activity change below about -60%; inconclusive means no clear call, values can overlap the other calls; inactive means above about -39%
#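 Steps: HFFs plated, 16 h 37C; compounds added; HCMV-luciferase added to MOI 1 PFU/cell; 72 h 37C; OneGlo reagent, 5 min room temperature; luminescence read, normalized to controls.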
# Pf growth 48h – P. falciparum growth inhibition at 48 hours (one generation); P. falciparum luciferase growth in erythrocytes, 48 h; Potency, µM (titrated, usually from 28.7 µM), hits mostly inhibitors; 310,000 compounds, 5.9% hits; AID 504832
#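 Parasite viability was followed by luminescence of a genomically integrated firefly luciferase. Cultures held 0.1% parasitemia at 2% hematocrit (final), incubated under 5% CO2 at 37 C.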
# A number is an active result; - = inactive; ? = inconclusive; . = no result shown; [ ] = another dose, or the depositor's remark. An excerpt weighted towards active compounds, which were near 14% of everything screened. Unless noted, the call rests on the fitted dose curve; in most records, active means well fitted inhibition curve with a large enough effect; inconclusive means small, poorly fitted or top-dose-only effect, or another doubt; inactive means no such curve, though single readings can be large or run the other way.
SMILES,Pf growth 96h,HCV inhibitor,Lassa entry inh,MARV entry inh,HCMV antiviral,Pf growth 48h
CCc1ccc(-c2csc(NC(=O)C3=COCCO3)n2)cc1,-,?,.,.,-,-
COCCn1c(C)cc(C(=O)COC(=O)c2cccnc2SC)c1C,.,-,?,?,-,.
COC(C#CCCN(C)C)(c1ccccc1)c1ccccc1,?,-,?,-,-,1.7µM
CCOc1ccc(/C=N/Nc2ccccn2)cc1OC,-,-,-,-,-,-
Cc1cccc(OC(C)C(=O)Nc2nc(-c3ccncc3)cs2)c1 (stereo not drawn),?,?,?,?,-,?
O=C(c1cc2ccccc2cc1O)N1CCCC1,-,-,.,.,-,-
Cc1noc(C)c1CSc1nnc(C)c(=O)[nH]1,-,-,-,-,-,-
COC(=O)c1sc(N2C(=O)C(O)=C(C(=O)c3ccc(C)o3)C2c2cc(OC)ccc2OC)nc1C (stereo not drawn),.,.,.,.,-,.
CC(=O)NC(c1cccs1)c1cc(Cl)c2ccccc2c1O (stereo not drawn),?,.,.,.,-,-
O=C1COCc2ccc(-c3cccc(CO)c3)cc2N1CCc1ccccc1,.,.,.,.,-,.
O=C(CN1CCN(Cc2cccc(Cl)c2)C1=O)NCc1ccc(F)cc1,.,.,-,.,-,.
COc1cccc(/C=C2\SC(=S)N(CCC(=O)N3CCCCC3CCO)C2=O)c1 (stereo not drawn),?,?,.,.,-98,?
Cc1ccc(S(=O)(=O)N(CC(O)CN2C(=O)NC(C)(C)C2=O)c2cccc(C)c2)cc1 (stereo not drawn),-,-,-,-,-,-
C[N+]12CCC(CC1)C(C(O)(c1cccc(Cl)c1)c1cccc(Cl)c1)C2 (stereo not drawn),2.9µM,-,-,-,-,13µM
COc1ccc(-c2ccc(CN3C(C)C(=O)N(Cc4cn(CCC5OCCO5)nn4)CCS3(=O)=O)cc2)cn1 (stereo not drawn),.,.,.,.,-,.
CCC1CN(C(=O)N2CCC(C(=O)NCc3ccc(C)o3)CC2)c2ccccc2O1 (stereo not drawn),9.3µM,-,-,.,-,-
O=C(Nc1ccc(S(=O)(=O)N2CCCCC2)cc1)C1CC(=O)N(Cc2ccccc2)C1 (stereo not drawn),?,-,-,-,-,13.1µM
COc1cc(/C=N/Nc2cccc3cccnc23)cc(OC)c1O,-,22µM,.,.,-,?
O=C(c1ccco1)N1CCN(c2ncnc3c2nnn3Cc2ccccc2Cl)CC1,-,?,-,-,-,12µM
CCn1c(=O)c2cc(C(=O)N(CCN(C)C)Cc3ccccc3)sc2c2ccccc21,.,.,-,-,?,.
Nc1c(Cl)cc(C2=NCCn3nc4cc([N+](=O)[O-])ccc4c32)cc1Cl,?,?,.,.,-,?
C/C(=N\Nc1nc2ccccc2s1)c1ccc(Br)s1,?,11µM,?,?,-,?
CCCSc1ncc(Cl)c(C(=O)N(Cc2ccccc2)c2ccc(OC)cc2)n1,.,.,-,?,-75,.
CC(C)N1CC=C(c2c[nH]c3ccccc23)CC1,?,?,?,-,-67,1µM
OC(COc1ccccc1)CN1CCCCCC1 (stereo not drawn),-,-,-,?,-,?
SMILES,Pf growth 96h,HCV inhibitor,Lassa entry inh,MARV entry inh,HCMV antiviral,Pf growth 48h
O=C(Nc1ccc(F)cc1)N1CCCN(c2ccc(C(F)(F)F)cn2)CC1,?,?,-,?,-61.9,?
Cc1ccc(-n2ncc(C(=O)N3CCC(c4ccccc4)C3)c2C2CCN(C(=O)OC(C)(C)C)CC2)cc1 (stereo not drawn),.,.,?,.,-,.
N#Cc1cccc(NC(=O)CSc2ccccc2)c1,-,-,-,-,-,-
CCOC(=O)c1sc(N)c(C#N)c1CSc1nnc(C2CCCCC2)n1N,10.4µM,-,-,-,-,.
COc1ccc(-c2noc(N3CCC(C(=O)NC(C)c4ccccc4)CC3)n2)cc1 (stereo not drawn),-,?,.,.,-63,?
CN(C)C(=O)Oc1ccc2oc(=O)cc(-c3cc4ccccc4o3)c2c1,-,11.2µM,.,.,-,-
CCOc1ccc(C(=O)Nc2cccc(C(=O)O)c2C)cc1Cl,-,-,9.2µM,5.8µM,?,-
CCC/C=C/C=C/C(=O)OC1/C(=C/C(=O)OC)CC2CC(C(C)O)OC(=O)CC(O)CC3CC(OC(C)=O)C(C)(C)C(O)(CC4C/C(=C/C(=O)OC)CC(/C=C\C(C)(C)C1(O)O2)O4)O3 (stereo not drawn),1.51µM,.,.,.,.,3.79µM
CC1(C)CC(=O)C=C(NC2=CC3OC(c4ccccc4)OCC3OC2=O)C1 (stereo not drawn),-,?,?,14µM,-,-
COCCn1c(C)cc(C(=O)COC(=O)c2c(C)nn(Cc3ccccc3)c2C)c1C,-,?,7.1µM,?,-,?
CC(C)N1C(=O)c2ccccc2NC(=O)C1C(=O)NCc1ccccc1 (stereo not drawn),.,.,.,.,-,.
Nc1ncnc2c1ncn2[C@@H]1O[C@H](CNCc2ccc(OCc3ccccc3)cc2)[C@@H](O)[C@H]1O,.,3.98µM,.,.,-,.
Cc1ccc2c(c1)N(CC(=O)Nc1ccccc1F)C(=O)CO2,2.9µM,-,.,.,-,-
CC(=O)N[C@@H](CC(=O)O)C(=O)N[C@@H](CCC(=O)O)C(=O)O,4.3µM,.,.,.,.,?
Fc1ccc(N2CCN(c3ncnc4c3nnn4Cc3ccccc3Cl)CC2)cc1,.,?,-,-,-,.
N=c1n(CCN2CCOCC2)c2ccccc2n1CC(=O)c1ccc(Cl)c(Cl)c1,0.465µM,?,?,?,-,11.7µM
Cc1ccc(CN2CCN(/N=C\C=C\c3ccccc3)CC2)cc1,-,-,-,?,-,-
CCOc1ccc(CCNC(=O)CCc2nc(-c3ccc(OC)cc3)no2)cc1OCC,-,-,-,-,-,.
COc1ccc(Cl)cc1NCCC(O)c1ccc(F)cc1 (stereo not drawn),-,7.1µM,.,.,-,-[0.00184 µM]
Cc1ccc(NC(=O)C2CC(=O)N(CCc3ccccc3)C2)cc1Cl (stereo not drawn),-,-,.,.,-,?
CCN1C(=NCc2ccc(OC)cc2)N[C@@H](c2ccccc2)C(C(=O)OC)=C1C,?,-,.,-,-,-
CCCOc1ccc(/C=N/Nc2ccccn2)cc1OC,-,?,-,?,-,-
COc1ccc(OC)c(-n2c(C)cc(/C=C3\C(=N)N4N=C(CC(=O)N5CCOCC5)SC4=NC3=O)c2C)c1,12µM,-,.,.,?,?
CCCCC(=O)Nc1cccc(NC(=O)c2ccc3c(c2)OCO3)c1,-,2.8µM,-,-,-,-
CN(C)CCCN(C(=O)c1cc(-c2cccs2)nc2ccccc12)c1nc2c(F)cccc2s1,?,-,?,11µM,-,?
COc1ccc(C(=O)N(Cc2cc(OC)c(OC)c(OC)c2)CC2CCCO2)cc1 (stereo not drawn),.,.,?,-,?,.
C[C@H]1CN([C@@H](C)CO)S(=O)(=O)c2ccc(Br)cc2O[C@H]1CN(C)C(=O)CCN1CCCCC1,.,.,.,.,-,.
COc1ccc(NC(=O)c2ccc3[nH]c(C)c(C)c3c2)c(OC)c1,-,?,?,?,-,-
